Compounds with a hit are over-represented: about 1.5% of the library has one in this group of screens.
Cardiac RTF inh – cardiac RTF calcium desensitization. P19429+P45379. IANBD-labeled cardiac RTF, Ca2+ fluorescence. inhibition, % at 7.15 µM. actives 0.12% (n = 340,000);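 active means inhibition above the mean inhibition of all tested compounds plus 3 SD, cut at about 17% in these data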;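 further: assay run at fixed EC70 calcium of 1.6 mM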
CRFBP-R2 agonist – CRF-BP/CRF-R2 complex agonism; HEK293 CRF-R2/CRF-BP, calcium dye fluorescence (FLIPR); percent of saturating CRF peptide response; actives 0.46% (n = 350,000); activation, % at 13.2 µM;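 active means activation of at least 50%, plus an integration ratio under a set limit after plate pattern correction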
RTF Ca sens act – increases calcium sensitivity of human cardiac regulated thin filaments. activation, % at 7.2 µM. actives 0.24% (n = 340,000). AID 493008. P19429+P45379. IANBD-labeled TnC RTF fluorescence at EC20 calcium; 0% EC20 calcium, 100% full calcium;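 active means activation above the mean over all tested compounds plus 3 SD, cut at about 30% in these data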;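 further: rise in fluorescence read as greater calcium sensitivity of cardiac thin filaments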
TPT1 inhibitor – C. albicans TPT1 enzyme inhibition; actives 0.81% (n = 300,000); recombinant caTPT1, FP RNA substrate dephosphorylation; AID 1962; inhibition, % at 5 µM;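 active means inhibition above the mean of all tested compounds plus 3 SD, set per screening campaign, cut at about 24% in these data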
IDE cell activ – boosts human insulin-degrading enzyme activity in HEK cells; P14735; FAbeta-B cleavage, fluorescence polarization; 0% vehicle, 100% cell-free pure enzyme wells; activation, % at 5.96 µM; AID 493087; actives 0.073% (n = 340,000);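 active means activation above the mean of all tested compounds plus 3 SD, set per screening campaign, cut at about 17% in these data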
Target sequence (P14735 whole entry, looked up): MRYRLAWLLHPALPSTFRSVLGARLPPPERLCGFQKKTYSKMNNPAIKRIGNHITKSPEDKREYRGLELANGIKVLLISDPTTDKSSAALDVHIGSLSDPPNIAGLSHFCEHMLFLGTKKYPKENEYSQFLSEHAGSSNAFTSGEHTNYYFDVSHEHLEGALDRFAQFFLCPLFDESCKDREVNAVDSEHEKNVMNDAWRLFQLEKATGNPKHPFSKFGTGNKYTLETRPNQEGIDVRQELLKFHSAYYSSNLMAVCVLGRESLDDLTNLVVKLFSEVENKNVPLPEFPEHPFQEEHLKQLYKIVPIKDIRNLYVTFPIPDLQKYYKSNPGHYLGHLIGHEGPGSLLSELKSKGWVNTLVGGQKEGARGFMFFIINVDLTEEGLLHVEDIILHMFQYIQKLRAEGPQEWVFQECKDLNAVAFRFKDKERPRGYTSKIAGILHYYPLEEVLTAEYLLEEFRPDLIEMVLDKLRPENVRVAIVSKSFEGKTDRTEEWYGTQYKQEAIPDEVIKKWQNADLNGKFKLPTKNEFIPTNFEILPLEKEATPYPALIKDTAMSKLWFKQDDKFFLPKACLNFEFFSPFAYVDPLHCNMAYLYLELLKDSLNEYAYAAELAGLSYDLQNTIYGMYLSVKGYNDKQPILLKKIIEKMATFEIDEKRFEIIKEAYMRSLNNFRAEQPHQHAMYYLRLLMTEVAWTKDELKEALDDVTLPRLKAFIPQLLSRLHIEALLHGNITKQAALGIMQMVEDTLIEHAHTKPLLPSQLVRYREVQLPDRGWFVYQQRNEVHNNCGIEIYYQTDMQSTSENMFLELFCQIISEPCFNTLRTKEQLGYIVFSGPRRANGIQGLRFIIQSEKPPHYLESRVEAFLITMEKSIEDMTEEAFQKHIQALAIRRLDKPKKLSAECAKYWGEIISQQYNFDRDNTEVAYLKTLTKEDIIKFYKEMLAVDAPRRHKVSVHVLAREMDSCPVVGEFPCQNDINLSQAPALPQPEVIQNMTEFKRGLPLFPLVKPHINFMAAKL
IDE inh – inhibits human insulin-degrading enzyme in HEK cells | FAbetaB cleavage, fluorescence polarization | inhibition, % at 5.59 µM | actives 0.41% (n = 320,000);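 active means percent inhibition above the average of all tested compounds plus 3 SD, set per screening campaign, cut at about 16% in these data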;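 further: IDE supplied by intact live HEK cells; FP after avidin binding of uncleaved biotin substrate so inhibition keeps polarization high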
Hits are given with their value; ! = not confirmed by another sample.

What do the screens show for `CCCCCCCCCCCCCCCC[n+]1cccc(C(=O)N(CC)CC)c1`?
Cardiac RTF inh: inactive; CRFBP-R2 agonist: 104.3!; RTF Ca sens act: inactive; TPT1 inhibitor: inactive; IDE cell activ: inactive; IDE inh: inactive

Results for CCSC1=N/C(=C\c2ccc3c(c2)OCO3)C(=O)S1 ?
Cardiac RTF inh: inactive; CRFBP-R2 agonist: inactive; RTF Ca sens act: inactive; TPT1 inhibitor: inactive; IDE cell activ: inactive; IDE inh: inactive

Results for COc1ccccc1/C=C/c1nc(S(=O)(=O)c2ccccc2)c(N2CCC(C(N)=O)CC2)o1 ?
Cardiac RTF inh: inactive; CRFBP-R2 agonist: inactive; RTF Ca sens act: inactive; TPT1 inhibitor: inactive; IDE cell activ: inactive; IDE inh: inactive

Results for COC(=O)c1ccc[n+](CCc2c[nH]c3ccccc23)c1 ?
Cardiac RTF inh: inactive; CRFBP-R2 agonist: inactive; RTF Ca sens act: inactive; TPT1 inhibitor: inactive; IDE cell activ: inactive; IDE inh: inactive

How did Cc1ccc2oc(=O)c(/C=C(\O)c3ccccc3)nc2c1 do in these assays?
Cardiac RTF inh: inactive; CRFBP-R2 agonist: 71; RTF Ca sens act: inactive; TPT1 inhibitor: inactive; IDE cell activ: inactive; IDE inh: inactive

Results for O=C(COC(=O)c1ccc(O)cc1)Nc1ccc2c(c1)OCCO2 ?
Cardiac RTF inh: inactive; CRFBP-R2 agonist: inactive; RTF Ca sens act: 29.8; IDE cell activ: inactive; IDE inh: inactive

What do the screens show for `COc1ccc(NC(=O)CN2C(=O)N(C)Cc3ccccc32)c(C)c1`?
Cardiac RTF inh: inactive; CRFBP-R2 agonist: inactive; RTF Ca sens act: inactive; TPT1 inhibitor: inactive; IDE cell activ: inactive; IDE inh: inactive

Results for Cc1cc(NC(=O)COC(=O)C(Cc2ccccc2)NC(=O)c2ccco2)no1 (stereo not given) ?
Cardiac RTF inh: inactive; CRFBP-R2 agonist: 153; RTF Ca sens act: inactive; TPT1 inhibitor: inactive; IDE cell activ: inactive; IDE inh: inactive

How did CCN(CC)c1ccc2cc(-c3nnc(-c4ccncc4)o3)c(=O)oc2c1 do in these assays?
Cardiac RTF inh: inactive; CRFBP-R2 agonist: 336.5; RTF Ca sens act: 162.6; IDE cell activ: inactive

What do the screens show for `C#CCOCCOCCOCCNc1nc(N2CCN(C(=O)CCCCCCCCCCNC(=O)[C@@H](CCC(=O)O)n3cc(CCCCCN)nn3)CC2)nc(N2CCN(C(=O)CCCCCCCCCCNC(=O)[C@H](CCCCN)n3cc(C[C@@H](C)CC)nn3)CC2)n1`?
Cardiac RTF inh: inactive; CRFBP-R2 agonist: 149; RTF Ca sens act: inactive; TPT1 inhibitor: inactive; IDE cell activ: inactive; IDE inh: inactive

How did CC1=C(C(=O)Nc2cc(C(=O)NCc3ccccc3)ccc2C)SCCO1 do in these assays?
CRFBP-R2 agonist: inactive

How did C#CCOCCOCCOCCNc1nc(N2CCN(C(=O)CCCCCCCCCCNC(=O)[C@H](CCCCN)n3cc(CCO)nn3)CC2)nc(N2CCN(C(=O)CCCCCCCCCCNC(=O)[C@H](CCCCN)n3cc(C[C@@H](C)CC)nn3)CC2)n1 do in these assays?
CRFBP-R2 agonist: 146; TPT1 inhibitor: inactive; IDE inh: inactive

What do the screens show for `O=C(NC1CCCC1)c1cnn2c(C(F)(F)F)cc(-c3ccc4c(c3)OCO4)nc12`?
Cardiac RTF inh: inactive; CRFBP-R2 agonist: inactive; RTF Ca sens act: inactive; TPT1 inhibitor: inactive; IDE cell activ: 19; IDE inh: inactive
